# PubChem BioAssay AID1987 (The Scripps Research Institute Molecular Screening Center, 2009)
# Out of some 320,000 compounds screened, about 560 (0.17%) were called active. The sample holds actives, similar compounds and a random draw of the others, so the mix is not that of the screen. A number with no mark means an inactive call.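 How the source made its calls: active means inhibition above the campaign's mean inhibition across all tested compounds plus 3 SD (cut at about 9.5% in these data); inactive means the rest.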
# Molecular target: Serine/threonine-protein phosphatase 5 (Homo sapiens) (UniProt P53041)
# Assay: inhibition of human PP5 catalytic activity – biochemical, fluorescence, primary screen (AID 1987);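 further: 0% = DMSO only and 100% = 100 µM cantharidin control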
# Conditions: purified PP5c, OMFP substrate fluorescence; at 6.7 µM; active compounds read high
# Sequence of Serine/threonine-protein phosphatase 5 (Homo sapiens) (P53041 whole entry, looked up): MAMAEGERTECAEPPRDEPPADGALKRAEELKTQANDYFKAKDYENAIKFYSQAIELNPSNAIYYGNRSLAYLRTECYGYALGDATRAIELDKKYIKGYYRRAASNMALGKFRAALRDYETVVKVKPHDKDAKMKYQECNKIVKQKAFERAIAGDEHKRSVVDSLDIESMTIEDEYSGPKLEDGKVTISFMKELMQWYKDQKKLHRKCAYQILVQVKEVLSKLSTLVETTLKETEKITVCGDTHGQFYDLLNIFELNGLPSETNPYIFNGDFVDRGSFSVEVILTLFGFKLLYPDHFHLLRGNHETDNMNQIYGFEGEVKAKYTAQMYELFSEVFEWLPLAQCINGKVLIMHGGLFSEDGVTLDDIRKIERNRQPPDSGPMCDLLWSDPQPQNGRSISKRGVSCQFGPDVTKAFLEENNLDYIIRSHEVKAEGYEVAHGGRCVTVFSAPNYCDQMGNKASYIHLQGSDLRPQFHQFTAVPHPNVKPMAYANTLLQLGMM
row,SMILES,inhibition
1,C=CCOc1ccc(/C=C/C(=O)OCC(=O)NCC2CCCO2)cc1 (stereo not given),-0.48%
2,COc1ccccc1NS(=O)(=O)c1ccc(C)c(C(=O)NCC(c2ccco2)N(C)C)c1 (stereo not given),-1.06%
3,COc1ccc(NC(=O)COC(=O)CNC(=O)C2CCCCC2)cc1,-1.03%
4,O=S1(=O)N=C(N(CCO)/N=C/c2ccccc2F)c2ccccc21,-2.75%
5,Nc1nc(SCC(=O)NN(c2ccccc2)c2ccccc2)n[nH]1,-0.37%
6,CC(=O)NCc1ccc(S(=O)(=O)NC2CCN(Cc3ccccc3)CC2)cc1,2.13%
7,Cc1cccc(NC(=O)c2cccc(C(=O)Nc3cccc(C)c3C)n2)c1C,-0.92%
8,Cc1ccc(Nc2nc(N)nc(CSc3nnc(C)s3)n2)cc1,3.84%
9,Nc1nc(Sc2ncccc2[N+](=O)[O-])n[nH]1,1.94%
10,Cc1ccc(CCN2CC(C(=O)O)CC2=O)cc1 (stereo not given),5.13%
11,O=C(NCc1cccc(Cl)c1)C1=CC=CN2CCS(=O)(=O)N=C12,0.61%
12,O=C(N=C1SC2CS(=O)(=O)CC2N1c1cc(Cl)ccc1Cl)C1CC1 (stereo not given),-1.21%
13,CC(=O)N1CCOc2ccc(S(=O)(=O)N3CCC(C(=O)Nc4ccccc4F)CC3)cc21,-2.25%
14,O=C(C1=C[C@H](c2ccc(C(F)(F)F)cc2)C[C@H](OCc2ccc(CO)cc2)O1)N1CCN(Cc2ccccc2)CC1,9.64% (active)
15,COc1ccc(N(CC(=O)NC2CCCC2)C(=O)CS(=O)CC(=O)Nc2ccc3c(c2)OCO3)cc1 (stereo not given),0.8%
16,COc1ccc(/C=C2\SC(=S)N(CCCC(=O)NC3CCCC3)C2=O)cc1OC,-4.92%
17,NCCCC[C@@H]1NC(=O)[C@H](CCC(=O)O)NC(=O)c2cc([N+](=O)[O-])cc(I)c2NCC[C@@H](C(N)=O)NC1=O,4.27%
18,COc1cc(/C=C2/SC(=S)N(Cc3ccccc3)C2=O)cc(OC)c1O,10.8% (active)
19,COc1ccc(NC(=O)CNC(=O)Cc2ccccc2)cc1OC,-2.46%
20,COc1cc(C(=O)Nn2c(O)c(C3=c4ccccc4=NC3=O)sc2=S)ccc1O,-1.88%
21,Cc1nnc(SCc2nc3ccccc3nc2C)s1,12.1% (active)
22,Cc1ccc(Cl)cc1NC(=O)CN1CCN(S(=O)(=O)N2CCOCC2)CC1,0.83%
23,CCCCn1c(N)c(N(CCC(C)C)C(=O)COC(=O)c2cccnc2OCC)c(=O)[nH]c1=O,0.18%

row,SMILES,inhibition
1,Cc1cc(N2CCCC2=O)cc(C)c1S(N)(=O)=O,0.58%
2,COc1ccc(OC)c(C(=O)c2coc3ccc(OC)cc23)c1,3.44%
3,CCc1c(O)nc(SCC(=O)Nc2ccccc2)n(C(C)CC)c1=O (stereo not given),4.45%
4,CN(C)c1nc(N)nc(CSc2nnnn2-c2cccc3ccccc23)n1,11.6% (active)
5,Cc1cc(C)n(-c2nnc(N3CCN(c4ccccc4)CC3)nn2)n1,-0.74%
6,O=C1[C@H]2[C@@H](c3ccc(Cl)cc3)N3C(=O)N(c4cccc(F)c4)C(=O)[C@@]3(Cc3ccccc3)[C@H]2C(=O)N1C1CCCCC1,2.69%
7,CC(NC(=O)c1cc2cc(Cl)ccc2oc1=N)c1ccccc1 (stereo not given),2.37%
8,Cc1sc(NC(=O)C2C3CCC(O3)C2C(=O)O)c(C(=O)OC(C)C)c1-c1ccc(Cl)cc1 (stereo not given),15.1% (active)
9,CC(C)OC(=O)c1c(NC(=O)c2ccco2)sc2c1CCCC2,1.48%
10,CC1CC(C)(C)n2c(O)c(N=NC(N)=S)c3cccc1c32 (stereo not given),3.55%
11,CCC(=C/c1sc2ccc3ccccc3c2[n+]1C)/C=C1\Sc2ccc3ccccc3c2N1C,13% (active)
12,Cc1noc(C)c1C(=O)N(CC(=O)NC1CCCC1)Cc1ccccc1F,0.94%
13,COCCNC(=O)c1ccc2c(c1)ncn2-c1ccc(C)c(Cl)c1,-2.87%
14,N#Cc1c(-c2ccccc2)cc(-c2ccccc2)nc1SCC(=O)O,-0.23%
15,COCC1CCN(C(=O)c2ccc3oc(Cc4ccccc4)nc3c2)C1 (stereo not given),2.88%
16,Cn1c(N)c(C(=O)COC(=O)COc2ccc(Cl)cc2)c(=O)n(C)c1=O,1%
17,CCNc1nc(NC(C)C)nc(N2CC(=O)N(CC(=O)OCC)C2=N)n1,-0.1%
18,CCC(C)Sc1nc(C)nc2c1c(=O)n(C)c(=O)n2C (stereo not given),2.18%
19,O=C(O)C1CCC(CNS(=O)(=O)c2ccc(Br)cc2)CC1 (stereo not given),-2.97%
20,Cc1cc(Cl)ccc1OCCCC(=O)NCc1ccccn1,1.77%
21,CN(c1ccc(OCC(=O)O)cc1)S(=O)(=O)c1ccc2ccccc2c1,1%
22,O=C(NCc1ccccc1)C1=C[C@@H](c2ccc(C(F)(F)F)cc2)C[C@@H](OCc2ccc(CO)cc2)O1,7.35%
23,CC1(C)O[C@@H]2[C@H](O1)[C@@H](COS(=O)(=O)O)O[C@H]2n1cnc2c(=O)[nH]cnc21,0.9%

row,SMILES,inhibition
1,O=C(O)c1cccc2c1C(=O)N(C1CCCCC1)C2,1.97%
2,C=C(C)CNc1cc(S(=O)(=O)N2CCOCC2)ccc1Oc1ccccc1,4.3%
3,CC(C)OC(=O)c1cc(NC(=O)C2C3CCC(O3)C2C(=O)O)cc(C(=O)OC(C)C)c1 (stereo not given),55.6% (active)
4,Cc1nc(CNS(=O)(=O)c2cc([N+](=O)[O-])ccc2C)cs1,-0.47%
5,CC(C)COC(=O)c1ccc(NC(=O)C2C3C=CC(C3)C2C(=O)O)cc1 (stereo not given),1.86%
6,CCNC(=O)c1sccc1-n1cccc1,0.46%
7,Cn1ccnc1SCC(=O)Nc1ccc2c(c1)OCCO2,2.87%
8,COc1ccc(OC)c(C(=O)c2ccc(Cl)cc2)c1,1.9%
9,CCCCN(CCCC)CCCNC(=O)CN1C(=O)COc2ccc(S(=O)(=O)N3CCC(C)CC3)cc21,-1.56%
10,COc1ccc(-c2cc(=O)oc3cc(OC(C)C(=O)Nc4ccc(CN5CCOCC5)cc4)ccc23)cc1 (stereo not given),4.28%
11,Cc1nnc(SCC(=O)Nc2ncc3c(n2)CC(C)(C)CC3=O)s1,2.93%
12,Cc1ccc(NC2=NC(c3ccccc3)n3c(nc(C)cc3=O)N2)cc1 (stereo not given),0.48%
13,CC(C)(C)NC(=O)c1cccc(NC(=O)Cc2ccc(Br)cc2)c1,3.17%
14,O=C1Oc2ccccc2C(=O)/C1=C/c1ccccc1O,4.64%
15,Nc1ccc(C(=O)Nc2ccccc2N)cc1,-0.77%
16,O=S1(=O)CC/C(=N\Nc2ccc(F)cc2)c2ccsc21,1.6%
17,N#Cc1ccc(CN2CCN(CC(=O)Nc3ccccc3C(=O)NC3CC3)CC2)cc1,-0.41%
18,Cn1c(CC(=O)Nc2ccc(F)cc2)nnc1SCC(=O)NC1CCCCC1,1.34%
19,CCOC(=O)Nc1ccc2c(c1)N(C(=O)CN1CCN3CCCC3C1)c1ccccc1CC2 (stereo not given),10.7% (active)
20,O=C(O)CCc1nc2cc(Cl)ccc2n(Cc2ccccc2)c1=O,-2.07%
21,CNC(=S)NNC(=O)c1oc2nc(-c3ccccc3)cc(-c3ccco3)c2c1N,15% (active)
22,CC1(OC(=O)C2CCCC2)C(=O)C=C2C=C(c3ccc(C#N)cc3)OC=C2C1=O (stereo not given),-1.54%
23,C=CCc1ccccc1OCC(O)CN1CCN(CCO)CC1 (stereo not given),0.89%

row,SMILES,inhibition
1,CC(C)(C)C(=O)Nc1c(Br)c(C2CC2)nn1-c1ccccc1,0.27%
2,Cc1c(CCC(=O)N[C@@H](CC(C)C)C(=O)O)c(=O)oc2c(C)c3oc4c(c3cc12)CCCC4,-1.14%
3,O=C(NCCCN1CCCCCC1)C1CC(=O)N(C2CCCC2)C1 (stereo not given),0.05%
4,O=C(NN1C(=O)C2C3C=CC(O3)C2C1=O)c1ccncc1 (stereo not given),-0.72%
5,Cc1ccc(-n2nc(-c3ccco3)cc2C(=O)NCc2cccnc2)cc1,2.97%
6,CSCc1ccc(C(=O)Nc2cc(C)cc(C)c2)cc1,-1.23%
7,CCOc1cnc(-c2c(-c3ccccc3Cl)noc2C)o1,3.98%
8,CN(CC(=O)Nc1ccccc1Cl)C(=O)COc1cccc2c1OC(C)(C)C2,1.31%
9,Cc1ccc(N2CC(C(=O)N3CCC4(CC3)CC(=O)c3ccccc3O4)CC2=O)cc1C (stereo not given),-1.86%
10,COc1cccc(NC(=S)C(C#N)=C2N(C)c3ccccc3N2C)c1,3.32%
11,COc1ccc(CCNC(=S)NC(=O)/C=C/c2ccc(C)cc2)cc1OC,1.62%
12,N#Cc1c(N2CCCCC2)nc(N)c2c(N)nc(SCC(=O)O)cc12,12.7% (active)
13,COC(=O)c1ccccc1NC(=O)CSc1n[nH]c(-c2ccncc2)n1,2.98%
14,COc1ccc(NC(=O)C2C3CCC(O3)C2C(=O)O)cc1OC (stereo not given),76.2% (active)
15,N#C/C=C\Oc1ccc(Cl)cc1N,-0.64%
16,C=CCN1CCN(C(=O)CCCc2ccccc2)CC1,2.37%
17,CN(C)c1ccc(C(CC(=O)O)C(=O)O)cc1 (stereo not given),0.86%
18,O=C1[C@H]2[C@@H](c3ccc(F)cc3)N3C(=O)N(c4ccc(C(F)(F)F)cc4)C(=O)[C@@]3(Cc3ccccc3)[C@H]2C(=O)N1C1CCCCC1,5.23%
19,COc1ccc(CNC(=O)C2(CC3CC(c4ccccc4)=NO3)CCN(C(=O)c3cccc(O)c3)CC2)cc1 (stereo not given),0.71%
20,O=C(CSc1ncnc2sccc12)N1CCN(C(=O)c2cccs2)CC1,0.16%
21,O=[N+]([O-])c1cccc2ncccc12,10.4% (active)
